The source made the active and inactive calls.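 Rule for the calls: active = cell survival after UV exposure 2 SD above solvent-only control wells at 10 µM, confirmed on one or two repeats; inactive = the rest.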

This note sets out measurements from PubChem BioAssay AID1347383 (Zoeller Lab, School of Medicine, Boston University, 2020).

This assay in a line: protection of CHO cells from pyrene-fatty acid UV killing, primary screen, phospholipid biosynthesis inhibitor project, ZR-82 cells, Analyticon library, screen 2 (AID 1347383).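 Note: survival reflects blocked phospholipid synthesis cutting uptake of the phototoxic fatty acid; compound and fatty acid exposure 3 h then viability read next day.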 Conditions: ZR-82 CHO cells, CellTiter Blue, at 10 µM, peroxisome-deficient CHO-K1 variant, with DGAT-1, DGAT-2 and ACAT inhibitors.
As to `CCCCCCCCCC(O)CC(CC(CC1CC=CC(=O)O1)OC(C)=O)OC(C)=O` (centres undefined), the result was inactive.
`COc1cc(/C=C(/C)C(C)Cc2ccc(O)c(OC)c2)ccc1O` (centres undefined): the compound was classed as inactive.
The entry for `CC(=O)NC(Cc1c[nH]c2ccccc12)C(=O)O` (centres undefined) is “inactive”; for `COC1C(OC(=O)/C=C/C=C/C=C/C=C/C(=O)O)CCC2(CO2)C1C1(C)OC1CC=C(C)C` (centres undefined) it is “inactive”; for `COc1cc(/C=C/c2ccc(O)cc2)cc(OC)c1` it is “inactive”.
The same measure for `C/C=C(\C)C(=O)O[C@@H]1[C@@H](C(C)C)[C@@H](OC(C)=O)C=C(CO)[C@@H]1O`: “inactive”.
The same measure for `CC1Cc2cc(O)c(O)cc2C(c2ccc(O)cc2)C1C` (centres undefined): “inactive”; for `COc1ccc(C2(O)c3ccccc3NC(=O)C2OC)cc1` (centres undefined): “inactive”.
Consider `CC1OC(n2cnc3c(N)ncnc32)C(O)C1O` (centres undefined), for which the compound was called inactive.
The entry for `COc1c(C2=Cc3ccc(O)cc3OC2)ccc(O)c1CC=C(C)C` is “inactive”; for `CC(=O)NC1C=CC(CCC(NC(C)=O)C(=O)O)C=C1` (centres undefined) it is “inactive”; for `C=C1C[C@]23C[C@H]4C5[C@]6(C)CC(=O)C[C@]57C(C2C(O)[C@H]1C(O)C37)N4C6` (some centres undefined) it is “inactive”.
With `COc1ccc2cc3[n+](cc2c1OC)CCc1cc2c(cc1-3)OCO2`, the outcome was inactive.
The entry for `COc1cc(C2OC(c3ccc(O)c(OC)c3)C(C)C2C)ccc1O` (centres undefined) is “active”.
Regarding `O=C(CCCCc1ccc(O)cc1)CCc1ccc(O)cc1`, the call was inactive.
The same measure for `COc1cc(O)cc2c1C(=O)CC(c1ccc(O)cc1)O2` (centres undefined): “inactive”; for `Cc1cc(O)c2c(c1)C(=O)c1cccc(O)c1C2=O`: “inactive”; for `Cc1coc2c1CC1OC1(C)CCC1OC1(C)C2` (centres undefined): “inactive”.
The same measure for `C=C(CO)C1Cc2c(ccc3c(=O)c4c(oc23)COc2cc(O)c(OC)cc2-4)O1` (centres undefined): “inactive”.
